# Source: PubChem BioAssay AID1159577 (Broad Institute, 2015)
# About 240 (18%) of roughly 1,300 compounds were called active. About 8% were inconclusive and are not listed. The list is a sample of the results. Potency and affinity values are given separately. Values without a mark were called inactive. No rule for the calls is given here.
# Experiment: toxicity to human hepatoma HepG2 cells – cell-based, cherry-picked samples, cytotoxicity control, dose response (AID 1159577);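 also: 0% = neutral control wells and -100% = positive control wells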
# Details: HepG2 cytotoxicity counterscreen, plate reader; series mostly up to 19.5 µM; activity change, negative = cytotoxicity: at the top concentration
row,SMILES,"activity change, negative = cytotoxicity"
1,COc1ccc(-c2ccc3c(c2)[C@@H]2[C@@H](CCN2Cc2ccncc2)[C@@H](CO)N3)cc1,0.859% [at 21 µM]
2,CO[C@@H]1CN(C)C(=O)c2ccc(NC(=O)Nc3ccc(F)cc3)cc2OC[C@@H](C)N(C(=O)c2ccc(F)cc2)C[C@H]1C,-20.5%
3,CC(C)CC#Cc1ccc([C@H]2[C@@H](CO)N3C(=O)CN(C(=O)Cc4ccccc4)C[C@H]23)cc1,4.84%
4,C[C@H](CO)N1C[C@H](C)[C@@H](CN(C)C(=O)Nc2ccc(-c3ccccc3)cc2)OCc2ccccc2-c2c(n(C)c3ccccc23)C1=O,8.31%
5,COc1ccc2c3c([nH]c2c1)[C@H](CO)N(Cc1ccccc1Cl)CC31CCN(C(C)=O)CC1,-18%
6,C[C@@H]1CN([C@H](C)CO)C(=O)c2cc(C#Cc3ccccc3F)cnc2O[C@H]1CN(C)C(=O)c1ccc2c(c1)OCO2,25.6%
7,COc1ccc(-c2ccccc2[C@H]2[C@@H](C#N)N(C(=O)C3CCCC3)[C@H]2CO)cc1,-5.04%
8,CN1c2ccc(C3=CCCCC3)cc2[C@H]2[C@H](CCN2C(=O)C2CC2)[C@@H]1CO,-2.49%
9,COC(=O)c1ccc(CN2CC(=O)N3[C@H](CO)[C@@H](c4ccc(-c5ccccc5F)cc4)[C@H]3C2)cc1,5.03%
10,CC(C)NC(=O)N1CCCCN2[C@H](CO)[C@@H](c3ccc(C#C[C@H](C)O)cc3)[C@@H]2C1,-6.05%
11,CCC(=O)N1CCC2(CC1)CN(C(=O)Nc1ccc(F)cc1)[C@@H](CO)c1c2c2ccc(OC)cc2n1C,7.49%
12,C[C@H]1CN([C@@H](C)CO)C(=O)c2cc(NC(=O)Cc3cn(C)c4ccccc34)ccc2O[C@H]1CN(C)S(=O)(=O)c1cccs1,23.9%
13,C[C@@H]1CN([C@H](C)CO)S(=O)(=O)c2ccc(-c3ccncc3)cc2O[C@@H]1CN(C)Cc1ccc(Oc2ccccc2)cc1,-27.5%
14,C[C@@H]1CN([C@H](C)CO)C(=O)c2cccc(NC(=O)Nc3cccc4ccccc34)c2O[C@@H]1CN(C)C(=O)Nc1ccc(F)cc1,-28.1%
15,C/C=C/c1ccc2c(c1)[C@H]1[C@H](CCN1C(=O)c1cccc(F)c1)[C@H](CO)N2,-6.44%
16,O=C(O)C[C@@H]1C[C@@H]2c3cc(NS(=O)(=O)c4ccccc4)ccc3O[C@@H]2[C@H](CO)O1,-22.3%
17,C[C@@H](NC(=O)C[C@H]1C[C@@H]2c3cc(NS(=O)(=O)c4ccc(F)cc4)ccc3O[C@@H]2[C@H](CO)O1)c1ccccc1,-1.47%
18,CCS(=O)(=O)N1CCC2(CC1)CN(Cc1ccc3c(c1)OCO3)[C@@H](CO)c1[nH]c3cc(OC)ccc3c12,-14.1%
19,CCCNC(=O)N1[C@H](C#N)[C@H](c2ccc(C#Cc3cccc(F)c3)cc2)[C@H]1CO,-1.23%
20,O=C(C1CCCC1)N1CC[C@@H]2[C@H]1c1cc(-c3cccc(F)c3)ccc1N[C@@H]2CO,1.55%
21,N#Cc1cccc(-c2ccc3c(c2)[C@@H]2[C@@H](CCN2Cc2cncnc2)[C@H](CO)N3)c1,-6.56% [at 21 µM]
22,N#Cc1cccc(-c2ccc3c(c2)[C@H]2[C@H](CCN2Cc2ccncc2)[C@@H](CO)N3)c1,-4.34% [at 21 µM]
23,O=C(Cc1ccncc1)N1CC[C@@H]2[C@@H](CO)Nc3ccc(-c4cccc(F)c4)cc3[C@@H]21,9.47%

row,SMILES,"activity change, negative = cytotoxicity"
1,COc1ccc(S(=O)(=O)N(C)C[C@H]2Oc3c(NC(=O)Nc4ccc5c(c4)OCO5)cccc3C(=O)N([C@@H](C)CO)C[C@H]2C)cc1,-19.6%
2,CCc1nc(N2[C@H](C#N)[C@H](c3ccccc3-c3ccccc3F)[C@H]2CO)sc1C,-24%
3,COc1ccc(CN2CC3(CN(C(=O)Cc4ccccc4)C3)c3c([nH]c4cc(OC)ccc34)[C@H]2CO)cc1,-13.9% [at 21 µM]
4,CO[C@H]1CN(C)C(=O)c2ccc(NC(=O)Nc3cc(F)ccc3F)cc2OC[C@@H](C)N(C)C[C@H]1C,10.8%
5,COc1ccc2c3c(n(C)c2c1)[C@H](CO)N(C(=O)CC1CC1)CC31CCN(Cc2nccs2)CC1,-4.39%
6,Cc1ccccc1S(=O)(=O)N1[C@H](C#N)[C@H](c2ccc(C#CC3CCCC3)cc2)[C@@H]1CO,-7.23%
7,CN1c2ccc(C#Cc3cccnc3)cc2[C@@H]2[C@@H](CCN2S(=O)(=O)c2ccccc2F)[C@@H]1CO,18.3%
8,Cc1ccc(S(=O)(=O)N(C)C[C@H]2OCc3ccccc3-c3c(n(C)c4ccccc34)C(=O)N([C@@H](C)CO)C[C@@H]2C)cc1,22.6%
9,Cc1ccc(S(=O)(=O)N2C[C@@H]3N[C@H](C2)C3c2ccc(-c3ccncc3)cc2)cc1 (some centres undefined),-10.5% [at 21 µM]
10,N#Cc1ccc(-c2ccc(C3[C@@H]4CN(S(=O)(=O)c5ccc(F)cc5)C[C@H]3N4)cc2)cc1 (some centres undefined),18.2%
11,Cn1cnc(S(=O)(=O)N2C[C@@H]3N[C@H](C2)C3c2ccc(-c3ccccc3F)cc2)c1 (some centres undefined),-4.06%
12,O=S(=O)(c1ccc(-c2ccccc2)cc1)N1C[C@@H]2N[C@H](C1)[C@@H]2c1ccc(-c2cccnc2)cc1,-36.2%
13,Cc1ccc(-c2ccc(C3[C@@H]4CN(S(=O)(=O)c5ccccc5)C[C@H]3N4)cc2)cc1 (some centres undefined),-22.7%
14,O=S(=O)(c1ccc(F)cc1)N1C[C@@H]2N[C@H](C1)C2c1ccc(-c2ccc(F)cc2)cc1 (some centres undefined),-10.6%
15,COc1cccc(-c2ccc3c(c2)[C@H]2[C@H](CCN2C(=O)C2CCCC2)[C@H](CO)N3)c1,-23.9% [at 21 µM]
16,COc1ccc2c3c(n(C)c2c1)[C@@H](CO)N(C(=O)c1ccc(F)cc1)CC31CCN(C(=O)Nc2ccc(F)cc2)CC1,0.95%
17,COc1ccc(NC(=O)N(C)C[C@@H]2Oc3cc(-c4ccc(C)cc4)ccc3S(=O)(=O)N([C@@H](C)CO)C[C@@H]2C)cc1,-13.5%
18,COc1ccc(C#Cc2ccc3c(c2)[C@H]2[C@H](CCN2C(=O)C2CCC2)[C@H](CO)N3)cc1,-4.14% [at 21 µM]
19,OC[C@@H]1CC[C@@H]2O[C@H](CCc3ccc(C#CCc4ccccc4)cc3)[C@H](n3cc(-c4ccccc4)nn3)C[C@@H]2O1,-19.3%
20,C[C@@H]1CN([C@H](C)CO)C(=O)c2cccc(NC(=O)Nc3cccc4ccccc34)c2O[C@H]1CN(C)C(=O)NC1CCCCC1,16.1%
21,CCCNC(=O)N1CC(=O)N2[C@@H](CO)[C@@H](c3ccc(C#Cc4cccc(OC)c4)cc3)[C@@H]2C1,4.91%
22,COc1cccc(S(=O)(=O)N(C)C[C@@H]2Oc3ncc(C#Cc4ccc(OC)c(OC)c4)cc3C(=O)N([C@H](C)CO)C[C@@H]2C)c1,29.1%
23,COc1ccc(NC(=O)N(C)C[C@H]2OCc3ccccc3-c3c(n(C)c4ccccc34)C(=O)N([C@@H](C)CO)C[C@H]2C)c(OC)c1,7.72% [at 21 µM]

row,SMILES,"activity change, negative = cytotoxicity"
1,C[C@@H]1CN([C@@H](C)CO)C(=O)c2cccc(NC(=O)C3CC3)c2O[C@@H]1CN(C)C(=O)Nc1ccc(C(F)(F)F)cc1,-20%
2,COc1cccc(NC(=O)N2[C@H](CO)[C@@H](c3ccccc3)[C@H]2CNCC(C)C)c1,-10.2%
3,O=S(=O)(c1ccccc1)N1C[C@@H]2N[C@H](C1)C2c1ccc(-c2ccc(F)cc2)cc1 (some centres undefined),-31.9%
4,CC=Cc1ccc2n(c1=O)C[C@@H]1[C@@H](CO)[C@H](C(=O)N3CCC(Cc4ccccc4)CC3)N(CCC)[C@H]21 (mixture of isomers),-14.5%
5,C[C@H](CO)N1C[C@H](C)[C@H](CN(C)Cc2ccc(Oc3ccccc3)cc2)Oc2ccc(NS(=O)(=O)c3ccc(Cl)cc3)cc2CC1=O,-10.2% [at 21 µM]
6,C[C@H](CO)N1C[C@H](C)[C@@H](CN(C)Cc2ccc(Oc3ccccc3)cc2)Oc2ccc(NS(=O)(=O)c3cn(C)cn3)cc2CC1=O,8.5%
7,C[C@@H]1CN([C@H](C)CO)C(=O)c2cc(NC(=O)Nc3ccc(C(F)(F)F)cc3)ccc2O[C@H]1CN(C)C(=O)Nc1cccc2ccccc12,10.9%
8,C[C@H]1CN([C@@H](C)CO)C(=O)c2cc(NC(=O)Nc3cccc4ccccc34)ccc2O[C@@H]1CN(C)Cc1ccc(Oc2ccccc2)cc1,-10.6% [at 21 µM]
9,C[C@H](CO)N1C[C@H](C)[C@@H](CN(C)C(=O)Nc2cccc3ccccc23)Oc2ccc(NC(=O)Nc3cccc4ccccc34)cc2CC1=O,27.7%
10,CO[C@H]1CN(C)C(=O)c2cc(NC(=O)C3CC3)ccc2OC[C@@H](C)N(Cc2cc(F)ccc2F)C[C@H]1C,30.6%
11,O=S(=O)(c1ccccc1)N1CC[C@@H]2[C@H](CO)Nc3ccc(C#CC4CCCCC4)cc3[C@@H]21,-12.5% [at 23.5 µM]
12,COc1ccc2c3c(n(C)c2c1)[C@@H](CO)N(C(=O)C1CCC1)CC31CN(C(=O)Nc2cccc(F)c2)C1,-35.6%
13,COc1cccc(-c2ccc3c(c2)[C@H]2[C@H](CCN2C(=O)C2CCCC2)[C@@H](CO)N3)c1,-10.3%
14,COCC#Cc1ccc([C@@H]2[C@H](CO)N3CCCCN(S(=O)(=O)c4ccc(OC)cc4)C[C@@H]23)cc1,2.6%
15,CCC(=O)N1CC2(C1)CN(Cc1cc(F)ccc1F)[C@@H](CO)c1[nH]c3cc(OC)ccc3c12,-3.61%
16,OC[C@@H]1CC[C@@H]2O[C@H](CCc3ccc(-c4ccc(F)cc4)cc3)[C@H](n3cc(C4CC4)nn3)C[C@@H]2O1,-5.35%
17,CC(C)(C)[S@](=O)N1Cc2cc(C(=O)NCCN3CCCC3)nc(-c3cccc(-c4ccc(C#N)cc4)c3)c2[C@@H]1CCO,-4.11% [at 21 µM]
18,C/C=C/c1ccccc1[C@@H]1[C@@H](CO)N(S(=O)(=O)c2cccc(F)c2)[C@H]1C#N,-0.51% [at 21 µM]
19,C/C=C/c1ccc([C@H]2[C@@H](CO)N(C(=O)CC)[C@@H]2CNCC2CCCCC2)cc1,-6.29% [at 21 µM]
20,C/C=C/c1ccc([C@H]2[C@@H](CO)N(CC3CCCC3)[C@@H]2CNC(=O)NC(C)C)cc1,7.86% [at 21 µM]
21,C/C=C/c1ccc([C@H]2[C@@H](CO)N(CC3CCCCC3)[C@@H]2CNC(C)C)cc1,-4.8% [at 21 µM]
22,CCc1csc(N2[C@H](C#N)[C@H](c3ccccc3-c3ccc(F)cc3)[C@H]2CO)n1,-13.9%
23,C/C=C/c1ccc([C@H]2[C@@H](C#N)N(C(=O)NC3CCCC3)[C@@H]2CO)cc1,-18.6% [at 21 µM]
